# Source: PubChem
# Shown are actives, neighbours in structure and some others; about 17% of the full set was active somewhere.
# DT40 TDP1 no CPT: qHTS for Inhibitors of human tyrosyl-DNA phosphodiesterase 1 (TDP1): qHTS in cells in absence of CPT; Potency, µM (top dose mostly 46.2 µM), hits mostly inhibitors; 420,000 tested, 15% active; DT40 Tdp1-/- hTDP1 cells, no CPT, ATP luminescence, 48 h; also: nearly all actives have a fitted effect of over 55% in size
#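 Readout: luminescence from CellTiter-Glo after 30 min in the dark at RT. Cells: DT40 Tdp1-/- with stable hTDP1, 400/well. Exposure: compounds alone, ≥48 hr, 37 °C.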
# HT1080NT lethal: kills 2HG-producing HT-1080-NT fibrosarcoma cells. AID 686970. HT-1080-NT fibrosarcoma viability, CellTiter-Glo ATP luminescence, 48 h. Potency, µM (titrated, usually from 46.1 µM), usual class: cytotoxic. 360,000 tested, 1.6% active;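 also: NT is the 2HG producing partner of a matched IDH1 knockdown line; nearly all actives have a fitted effect of over 55% in size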
#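 Compounds were tested in concentration-response format on HT-1080-NT cells for 48 hours at 37 degrees C. Cell viability came from CellTiter-Glo luminescence; curves were classified by r2, response magnitude and activity.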
# DT40 TDP1 CPT: DT40-hTDP1 cell growth loss with CPT | chicken DT40 Tdp1-/-;hTDP1 cells + 20 nM CPT, ATP luminescence, 48 h | Potency, µM (highest dose often 46.2 µM), usual class: inhibitors | 420,000 tested, 12% active | AID 686979; also: nearly all actives have a fitted effect of over 55% in size
#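 Cell growth measured by CellTiter-Glo luminescence after a minimum 48 h, 37 C compound exposure with 20 nM CPT in Tdp1-knockout DT40 cells stably expressing hTDP1, seeded 400/well; qHTS titration format.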
# HepG2 tox: counter-screen for TGF-b inhibitors: cytotoxicity in HepG2 cells | 410,000 tested, 0.76% active | Potency, µM (doses to about 46.1 µM), hits mostly cytotoxic | HepG2 CAGA-GFP viability, ATP luminescence, 18 h
#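 CellTiter-Glo luminescence gave cytotoxicity after 18 hours at 37 degrees C. The cells were HepG2 CAGA-GFP in 1% FBS DMEM, stimulated with 500 pg/mL TGF-beta after compound addition. %Activity was normalised to no-cell wells (complete cell-killing) and DMSO (no toxicity), and curves were fitted and classified.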
# HT1080 IDH1KD tx: toxicity to HT-1080 IDH1 knockdown cells (counter line). HT-1080 IDH1 knockdown viability, ATP luminescence, 48 h. Potency, µM (top dose mostly 46.1 µM), most hits filed as cytotoxic. 360,000 tested, 2% active
#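 In this qHTS, HT-1080 cells depleted of IDH1 are exposed for 48 h at 37 °C to compound titrations. Toxicity is scored from CellTiter-Glo luminescence, with DMSO as full viability and medium alone as none.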
# TGFb SMAD3 inh: inhibitors of TGF-b signaling | HepG2 CAGA-GFP TGF-b/SMAD3 reporter, GFP fluorescence, 18 h; TGF-beta stimulated, 500 pg/mL final | Potency, µM (titrated, usually from 46.1 µM), usual class: inhibitors | 410,000 tested, 1.2% active | AID 588855; also: nearly all actives have a fitted effect of over 65% in size
#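 Inhibition was scored as loss of TGF-beta-induced (500 pg/mL final, 18 hours, 37 degrees C) GFP in HEPG2 cells carrying a CAGA-GFP reporter, in DMEM with 1% FBS. Well GFP was summed per cell; Activity was normalised to unstimulated and stimulated DMSO wells, then concentration-response fitting.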
# A number is an active result; – = inactive; ? = inconclusive; · = not tested or not shown; [ ] = dose if it differs, or a comment. Calls follow the shape of the dose curve; as a rule, active = well fitted curve in the direction sought with a large enough effect; inconclusive = small, poorly fitted or top-dose-only effect, or another doubt; inactive = no such curve, though single readings can be large; an effect the other way counts as inactive or inconclusive.
SMILES,DT40 TDP1 no CPT,HT1080NT lethal,DT40 TDP1 CPT,HepG2 tox,HT1080 IDH1KD tx,TGFb SMAD3 inh
COc1cccc(CNC(=O)[C@@H]2CCCN2C(=O)OC(C)(C)C)c1,–,–,–,·,–,·
COc1ccc(/C=C/C(=O)Nc2ccc3nc4c(c(Nc5ccc(OC)c(OC)c5)c3c2)CCCC4)cc1,4.6µM,·,3.7µM,5µM,·,4.5µM
CCOC(=O)C(=CNc1ccc(OC)cc1[N+](=O)[O-])C(=O)OCC,12µM,–,16µM,–,–,–
COc1ccc(Cl)cc1C=CC=NNS(=O)(=O)c1ccc(C)cc1,16µM,–,18µM,–,–,–
CN(C)S(=O)(=O)c1ccc(C(=O)N2CC(=O)Nc3ccc(F)cc3C2c2ccc(F)cc2)cc1 (stereo not drawn),–,–,–,–,–,–
Cc1ccc(CCNC(=O)CSCc2nc(-c3ccc(C)cc3)oc2C)cc1,?,·,–,–,·,?
C[C@@]12C(=O)N(c3cccc(F)c3)C(=O)N1[C@H](c1ccc(F)cc1)[C@@H]1C(=O)N(C3CCCCC3)C(=O)[C@@H]12,?,–,21µM,–,–,?
CCc1ccc(/C=C(\C#N)C(=O)NC2CCS(=O)(=O)C2)cc1 (stereo not drawn),–,–,–,–,–,–
CC(C)c1cccc(C(C)C)c1NC(=O)CN(C)C1CCS(=O)(=O)C1 (stereo not drawn),–,–,–,–,–,–
COc1cc(CNC(=O)c2cc(-c3cc(Cl)ccc3C)n[nH]2)cc(OC)c1,?,–,26µM,–,–,?
COc1ccc(/C=C2\N=C3CCCCCN3C2=O)cc1OC,–,–,–,–,–,–
COc1ccccc1N1CCN(C(=O)Cn2cnc3c2c(=O)n(C)c(=O)n3C)CC1,–,–,?,–,–,–
CN1CC(=O)NC1=NC(=O)c1ccc(Cl)c(S(=O)(=O)N2CCCCCC2)c1,8.2µM,–,?,–,–,–
COc1cc2sc3cc(NCc4ccc(C)o4)ccc3c(=O)c2cc1OC,14.6µM,–,?,–,–,–
O=C(CNc1cccc([N+](=O)[O-])c1)NCCCc1ccccc1,?,–,–,–,–,–
Cc1cc(N2CCOCC2)nc2ccc(NC(=O)CCC(=O)N3CCC(C)CC3)cc12,?,–,–,–,–,?
COc1cc(CN2CCCC(n3cc(C(=O)N4CCCCC4)nn3)C2)cc(OC)c1OC (stereo not drawn),–,·,–[9.04 µM],·,·,·
COc1ccc(CCNC(=O)[C@H](C)N2C(=O)N3CCc4c([nH]c5ccccc45)[C@@]3(C)C2=O)cc1,16µM,–,21µM,–,–,–
CC(OC(=O)C1CSC2(C)CCC(=O)N12)C(=O)Nc1ccc(F)cc1 (stereo not drawn),–,–[9.24 µM],–,–,–,–
COCC1CCCN(C(=O)c2ccc3oc(Cc4ccc(Cl)cc4)nc3c2)C1 (stereo not drawn),8.2µM,–,23µM,–,–,–
Cc1cccc(NC(=O)c2c(NC(=O)c3ccco3)sc3c2CCC(C)C3)c1 (stereo not drawn),?,·,?,–,·,–
CCN1C(=O)c2ccccc2S(=O)c2ccc(C(=O)N3CCN(c4ccccc4)CC3)cc21 (stereo not drawn),18µM,·,?,–,·,–
CCN1C(=O)c2ccccc2S(=O)c2ccc(C(=O)N3CCN(c4cccc(Cl)c4)CC3)cc21 (stereo not drawn),18µM,·,?,–,·,–
O=C(Nc1nc2ccc(S(=O)(=O)N3CCCC3)cc2s1)c1cccc(F)c1,11.6µM,·,?,–,·,–
O=C(c1ccc(CS(=O)c2ccccc2Cl)o1)N1CCN(c2ccccn2)CC1 (stereo not drawn),2.06µM,?,3.66µM,–,7.31µM,–
SMILES,DT40 TDP1 no CPT,HT1080NT lethal,DT40 TDP1 CPT,HepG2 tox,HT1080 IDH1KD tx,TGFb SMAD3 inh
Fc1ccccc1Nc1c2c(nc3ccccc13)CCC2,21µM,·,?,–,·,?
CN(C1=C(N2CCCCC2)C(=O)c2ccccc2C1=O)c1ccccc1,21µM,?,15µM,–,?,18µM
COc1c(O)cc2oc3cc(O)c(CC=C(C)C)c(O)c3c(=O)c2c1CC=C(C)C,12µM,·,19µM,·,·,·
CC(=O)Nc1ccc(S(=O)(=O)N(C)Cc2ccccc2)cc1,–,–,–,–,–,–
O=C(NCCc1ccccc1)C(=O)NCCC1CCCCN1S(=O)(=O)c1ccccc1 (stereo not drawn),?,–,?,–,–,–
COCCNc1c2c(nc3ccccc13)CCC2,?,–,–,–,–,–
COc1cc(NC(=O)c2cc3nc(-c4ccc(C)cc4)cc(C(F)(F)F)n3n2)cc(OC)c1OC,7.3µM,·,?,–,·,–
CCOc1cc(CNCCc2ccc(S(N)(=O)=O)cc2)ccc1OCC(=O)NC1CCCCC1,23.1µM,–,?,–,–,–
COc1ccccc1NCCC(=O)OCC(=O)Nc1ccccc1F,–,–,–,–,–,–
Nc1c(C(=O)NCC2CCCO2)c2nc3ccccc3nc2n1/N=C/c1ccncc1 (stereo not drawn),1.6µM,–,8.2µM,–,–,–
COc1ccc(S(=O)(=O)N2CCOCC2)cc1NC(=O)c1cc2c(s1)CCCC2,–,–,–,–,–,–
CC(C)CN(C(=O)COC(=O)CNC(=O)c1ccccc1)c1c(N)n(Cc2ccccc2)c(=O)[nH]c1=O,–,–,–,–,–,–
C(=N\Nc1nc(Nc2ccccc2)nc(Nc2ccccc2)n1)/c1cccnc1,10µM,–,16µM,–,–,–
COc1ccc(Cn2c(=O)c3[nH]cnc3n(-c3ccccc3C)c2=O)cc1,5.2µM,12µM,3.7µM,–,12µM,–
Cc1cccc(Cl)c1NNC(=O)Nc1c([N+](=O)[O-])c(C)nn1C,–,–,–,–,–,–
Cc1ccc2oc(=O)c3cnn(CC(=O)Nc4cccc(C(F)(F)F)c4)c3c2c1,–,·,–,–,·,–
COCOCCn1cc(CN2CCS(=O)(=O)N(Cc3ccc(-c4ccc(F)nc4)cc3)C(C)C2=O)nn1 (stereo not drawn),–,–,–,–,–,–
O=S(=O)(Nc1ccc(C(O)(C(F)(F)F)C(F)(F)F)cc1)c1cccc2ccccc12,20.6µM,?,16.4µM,–,?,?
OCC1OC(n2cnc3c(NO)ncnc32)C(O)C1O (stereo not drawn),5µM,·,0.89µM,–,·,–
CC(C)OCCCNC(=O)CN1C(=O)CSc2ccc(S(=O)(=O)N3CCCCC3)cc21,?,–,–,–,–,–
